D2 ag-1 = activates the human D2 dopamine receptor | P14416 | DiscoveRx PathHunter D2 beta-arrestin, luminescence, 90 min; 100% = 57 uM dopamine signal | hit rate 0.084% among 360,000 | activation, % (concentration not given with the values); in the data active = activation above about 40%; inconclusive = between about 15% and that limit
Target sequence (P14416 whole entry, looked up): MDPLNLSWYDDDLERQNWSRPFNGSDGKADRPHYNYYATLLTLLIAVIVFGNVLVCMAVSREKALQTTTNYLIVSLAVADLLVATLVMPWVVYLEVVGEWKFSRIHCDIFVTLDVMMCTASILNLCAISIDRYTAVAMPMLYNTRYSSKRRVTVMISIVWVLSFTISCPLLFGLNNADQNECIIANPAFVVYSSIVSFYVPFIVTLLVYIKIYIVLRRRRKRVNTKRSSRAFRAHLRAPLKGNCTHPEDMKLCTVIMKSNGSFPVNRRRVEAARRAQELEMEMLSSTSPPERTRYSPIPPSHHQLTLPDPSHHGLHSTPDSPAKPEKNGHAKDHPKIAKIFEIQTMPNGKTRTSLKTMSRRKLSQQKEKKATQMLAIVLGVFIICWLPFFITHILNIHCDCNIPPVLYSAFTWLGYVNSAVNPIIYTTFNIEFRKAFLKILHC
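DiscoveRx PathHunter D2 beta-arrestin cells (2,100/well) attached overnight, then compound-stimulated 90 min at 37 C in HBSS/10 mM HEPES/0.1% Tween-20 buffer; beta-galactosidase complementation read by luminescence after 1 h at ambient temperature. Dopamine 57 uM final (EC100) as control.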
D2 antag = antagonizes the human D2 dopamine receptor; HEK293 TREx D2 cells, calcium flux, dopamine EC80; AID 485344; inhibition, % at 10 µM; hit rate 2% among 340,000; in the data active = inhibition above about 30%; inactive = below that, where a call was filed; also: 0% is about no effect
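Calcium mobilization kinetics were recorded at 1 s intervals in tetracycline-induced HEK293 T-REx D2 cells, first for 180 s after compound addition and then 180 s after EC80 dopamine.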
D2 ag-2 = agonists of human D2 dopamine receptor | AID 485358 | activation, % at 2 µM | HEK293 T-REx D2 cells, calcium flux agonist mode | hit rate 0.53% among 340,000 | P14416;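 active = activation over 3 SD above normal in the single-dose calcium agonist read, cut at about 30% in these data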; also: 0% is about no effect
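Tetracycline-induced HEK293 Trex cells with D2 receptor force-coupled to calcium signaling, plated overnight at 30 C and loaded with no-wash calcium dye. Calcium flux read kinetically for 180 s after compound addition; responses flag agonists.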
D2 PAM-1 = human D2 receptor positive allosteric modulation | potentiation, % (test concentration not listed) | P14416 | hit rate 0.23% among 360,000 | AID 624464 | DiscoveRx D2 beta-arrestin cells, luminescence, 90 min; 100% = 57 uM dopamine signal; in the data active = potentiation above about 50%; inconclusive = mostly about 30% to 49%
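PathHunter beta-arrestin assay in DiscoveRx D2 cells. Compounds were added with an EC20 of dopamine (50 nM final) for 90 min at 37 deg C. Luminescence was read 1 h after detection reagent, with 57 uM dopamine as the EC100 control.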
D2 PAM-2 = positive allosteric modulators of human D2 dopamine receptor; potentiation, % at 10 µM; hit rate 0.34% among 340,000; HEK293 T-REx D2, calcium flux, EC20 dopamine potentiation;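 active = potentiation over 3 SD above the plate norm, cut at about 30% in these data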; also: 0% is about no effect
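Tetracycline-induced HEK293 T-REx cells force-coupled to calcium signalling expressed D2; compounds were pin-added after a 10 s baseline, read kinetically 180 s, then an EC20 dopamine challenge followed with a further 180 s calcium read.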
Active calls of the source: *; ? = inconclusive; . = no result shown. Hits are enriched below; roughly 2.4% of the tested compounds scored in any of these assays.

SMILES	D2 ag-1	D2 antag	D2 ag-2	D2 PAM-1	D2 PAM-2
Cc1ccc(NC(=O)CN2C(=O)C(C)(C)c3cc(S(=O)(=O)N4CCCCC4)ccc32)c(Br)c1	.	.	0	.	-2
CN(C)S(=O)(=O)c1ccc(C(=O)OCCc2ccccc2)cc1	-2	3	1	0	37*
CCOC(=O)c1sc(/N=C/c2c(O)ccc3ccccc23)cc1C	-2	31*	-1	-15	1
COc1ccc(N2CCN(C(CNC(=O)c3ccco3)c3ccco3)CC2)cc1 (stereo unspecified)	-1	13	0	-6	10
c1ccc(-c2noc(CN3CCc4sccc4C3)n2)cc1	2	35*	0	10	3
CC(O)CNCCCOc1ccc(Cl)cc1C(C)(C)C (stereo unspecified)	1	-18	1	-13	-14
Cc1cc(C)cc(OCC(=O)NCC(c2ccc(Cl)cc2)N2CCCCC2)c1 (stereo unspecified)	.	.	-1	.	-17
N#CCCN(C(=O)COC(=O)c1cccc(S(=O)(=O)N2CCCC2)c1)c1ccc(F)cc1	-1	-4	1	-15	-1
C=CCOc1ccc(C=Nc2ccc(OC)cc2)c(O)c1	2	-6	0	2	48*
COc1cc2c(cc1NC(=O)CSc1nnc(Cc3cccs3)n1C)oc1ccccc12	-2	14	0	-18	-1
CCCNC(=O)C(CC)NC(=O)c1ccc(C#N)cc1 (stereo unspecified)	0	-4	1	0	-2
NC(=Nc1ccccc1)Nc1ccccc1	9	56*	79*	-6	-17
Nc1c(N(CCC2=CCCCC2)C(=O)CCCOc2ccccc2)c(=O)[nH]c(=O)n1Cc1ccccc1	2	33*	1	5	7
O=C(CNC1CCN(Cc2ccccc2)CC1)Nc1ccc(S(=O)(=O)N2CCCCC2)cc1	-3	37*	0	-25	-29
C=CCn1c(SCc2cc(=O)n3ccsc3n2)nc2sc(C)c(C)c2c1=O	2	-2	0	-10	36*
CCc1ccccc1NS(=O)(=O)c1ccc2c(c1)CCCN2C(=O)C1CCC1	.	.	7	.	6
CC(=O)c1cccc(CN2CCN(Cc3ccc(C)cc3)C(CCO)C2)c1 (stereo unspecified)	-6	55*	1	-32	-27
Cc1cc(C)c(Cn2c(C)c(CNCCCc3ccccc3)c(C(=O)O)c2C)c(C)c1	.	.	-1	.	1
CSc1nnc(CCNS(=O)(=O)c2ccccc2Br)n1C	-2	34*	1	-2	-3
COc1ccc(C(CNC(=O)c2cc3c(s2)CCC(C)C3)N2CCOCC2)cc1 (stereo unspecified)	-3	20	0	-5	-26
COc1ccc2ccccc2c1/C=N/Nc1cccc(C(=O)O)c1	6	14	0	12	10
Cc1ccc(-c2nc(CS(=O)CC(=O)N3CCN(c4ccc(Cl)cc4)CC3)c(C)o2)cc1 (stereo unspecified)	.	.	0	.	-30
Nc1cc(N)nc(SCCc2ccccc2)n1	2	47*	1	1	-1
CC1=C(C(=O)OCc2ccccc2)C(c2cccc([N+](=O)[O-])c2)NC(=O)N1 (stereo unspecified)	4	2	1	59*	4
CC(=O)N1Cc2ccccc2C(C)CC12CCCC2 (stereo unspecified)	-5	31*	-1	0	-3
SMILES	D2 ag-1	D2 antag	D2 ag-2	D2 PAM-1	D2 PAM-2
COc1ccc2nc3cc(Cl)ccc3c(Nc3cc(C(C)C)c(O)cc3C)c2c1	10	31*	-1	-10	-24
COc1ccc(CC2(CO)CCN(Cc3cnn(-c4ccccc4OC)c3)CC2)cc1	-5	79*	1	-24	-16
COc1ccc(N2CCN(C(=O)Nc3ccc(S(=O)(=O)N(C)C)cc3)CC2)cc1	-4	41*	0	-2	1
O=C(COc1ccccc1Cl)N(Cc1ccco1)Cc1ccco1	.	.	0	.	-2
CCCSc1nc(=S)n(Cc2ccccc2)c(C)c1C(C)=O	6	43*	-1	-4	-8
O=C(Nc1ccnn1C1CCN(CCCc2ccccc2)CC1)c1cccc(F)c1	0	28	34*	-19	-2
N=C1/C(=C/c2cccn2Cc2ccc(F)cc2)C(=O)N=C2SC=CN12	-2	15	-1	10	0
Cc1ccc(OCCSc2nc3ccccc3n2CC(=O)N2CCOCC2)cc1	.	.	-2	.	7
